# Test results: paper PMC4336329 (PLoS ONE, 2015)
# The whole screen tested about 310,000 compounds, of which about 2,200 (0.71%) showed an effect of 50% or more. The effect is printed as a negative number. Many of the other results were omitted from the sample, so strong results are more common in it than they were.
# Molecular target: human ether-à-go-go-related gene (hERG) potassium channel (human, UniProt Q12809)
# Assay: primary screen, population patch clamp on CHO cells stably expressing hERG; higher = less effect of the substance
# Chain of human ether-à-go-go-related gene (hERG) potassium channel (Q12809 whole entry, looked up): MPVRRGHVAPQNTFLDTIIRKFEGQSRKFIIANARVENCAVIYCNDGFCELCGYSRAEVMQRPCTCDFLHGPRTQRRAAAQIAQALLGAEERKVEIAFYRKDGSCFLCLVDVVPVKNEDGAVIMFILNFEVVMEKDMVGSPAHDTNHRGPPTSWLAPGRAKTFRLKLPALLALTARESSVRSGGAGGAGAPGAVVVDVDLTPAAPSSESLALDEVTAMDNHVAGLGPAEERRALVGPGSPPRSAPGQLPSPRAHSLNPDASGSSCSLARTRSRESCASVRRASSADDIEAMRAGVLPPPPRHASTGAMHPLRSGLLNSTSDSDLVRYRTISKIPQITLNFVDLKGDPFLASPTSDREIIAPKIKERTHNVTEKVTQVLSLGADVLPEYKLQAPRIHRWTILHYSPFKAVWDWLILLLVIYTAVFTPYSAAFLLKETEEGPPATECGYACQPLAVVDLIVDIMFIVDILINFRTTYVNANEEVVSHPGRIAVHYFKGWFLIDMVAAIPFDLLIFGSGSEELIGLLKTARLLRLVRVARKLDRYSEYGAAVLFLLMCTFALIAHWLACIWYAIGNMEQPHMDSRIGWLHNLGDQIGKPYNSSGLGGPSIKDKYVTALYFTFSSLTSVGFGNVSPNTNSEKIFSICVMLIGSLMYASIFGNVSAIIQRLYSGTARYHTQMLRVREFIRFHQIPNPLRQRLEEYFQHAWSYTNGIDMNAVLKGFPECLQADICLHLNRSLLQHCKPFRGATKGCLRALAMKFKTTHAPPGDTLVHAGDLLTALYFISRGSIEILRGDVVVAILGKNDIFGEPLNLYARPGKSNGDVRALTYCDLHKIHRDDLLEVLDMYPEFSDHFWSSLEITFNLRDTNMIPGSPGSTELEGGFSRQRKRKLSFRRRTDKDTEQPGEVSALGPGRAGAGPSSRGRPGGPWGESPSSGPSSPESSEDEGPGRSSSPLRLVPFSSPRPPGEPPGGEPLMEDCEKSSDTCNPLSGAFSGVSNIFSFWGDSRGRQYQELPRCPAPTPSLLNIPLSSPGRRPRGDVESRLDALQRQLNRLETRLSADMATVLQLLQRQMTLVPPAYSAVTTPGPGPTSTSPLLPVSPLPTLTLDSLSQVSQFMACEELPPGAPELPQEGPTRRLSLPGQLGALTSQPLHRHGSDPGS
row,SMILES,"hERG current change (%, negative = inhibition) at 1uM [%]"
1,Cc1c(C(=O)N2CCN(c3ccc([N+](=O)[O-])cc3)CC2)oc2ccccc12,-12.9
2,Cc1cccc(Nc2nc(N)nc(CN3CCN(Cc4ccc5c(c4)OCO5)CC3)n2)c1,-74.3
3,O=C1CC2(CCN(C(=O)c3c(F)cccc3F)CC2)Oc2ccccc21,-3.63
4,O=[N+]([O-])c1ccc(CN2CCCCCC2)cc1,-0.361
5,CCOC(=O)C[n+]1c(C)csc1C.[Br-],9.26
6,COc1ccccc1C(=O)NCC(=O)NC(C)c1ccc(-n2ccnc2)cc1 (centres unmarked),-2.86
7,Cc1ccc(OCC(=O)N2CCN(Cc3ccc([N+](=O)[O-])cc3)CC2)cc1.O=C(O)C(=O)O,-85
8,CNNC(=S)NCCC1=CCCCC1,10.2
9,COC(=O)c1ccc(CN2CCC(n3nccc3NC(=O)C3CC3)CC2)cc1,-6.68
10,COc1ccc(CN2CCN(Cc3ccc(C)cc3)C(CCO)C2)cc1OC (centres unmarked),-13.3
11,CC1CCN(CC(O)COc2ccc(F)cc2)CC1 (centres unmarked),-13.3
12,CS(=O)(=O)N1N=C(c2ccco2)CC1c1ccccc1Cl (centres unmarked),9.15
13,O=C(Nc1nc2ccccc2n1CCN1CCCCC1)c1ccc(Cl)cc1,-5.1
14,O=C(CSc1ccc(F)cc1)Nc1ccc(Br)cc1,13.9
15,COc1ccc(C(=O)NC(=S)Nc2ccc(S(=O)(=O)Nc3cc(OC)nc(OC)n3)cc2)cc1,13.7
16,O=C(NCC(=O)N1CC=C(c2ccccc2)CC1)c1ccco1,-50.9
17,CCN1CCN(Cc2nc(N)nc(Nc3ccc(C)c(C)c3)n2)CC1,-14.8
18,NNc1nnc2c3cc(F)ccc3n(Cc3ccccc3)c2n1,2.58
19,CNc1nc(CC(C)=O)ns1,6.99
20,O=C(NCCCn1cccn1)C1CCC(=O)N(Cc2ccccc2F)C1 (centres unmarked),7.05
21,CN(C)C1(CNC(=O)c2ccc(NS(=O)(=O)c3ccc(Cl)c(Cl)c3)cc2)CCCCC1,-50.9

row,SMILES,"hERG current change (%, negative = inhibition) at 1uM [%]"
1,CCOc1ccccc1N1CCN(CC(O)COCc2cccs2)CC1 (centres unmarked),-1.54
2,Br.Nc1nc(-c2ccc(Br)cc2)cs1,-2.25
3,CCSc1nc2sc3c(c2c(=O)[nH]1)CC(C)(CC)OC3 (centres unmarked),18.7
4,Cn1c(=O)c2c(ncn2CC(=O)N2CCN(c3ccc([N+](=O)[O-])cc3)CC2)n(C)c1=O,-69.6
5,COc1ccccc1N1CCN(CCCNC(=O)Nc2ccccc2)CC1,-28.8
6,OCCC1CN(CCCc2ccccc2)CCN1Cc1ccc(F)cc1 (centres unmarked),-12.1
7,C/C(Cl)=C/Cn1c(SC(C)C)nc2c1c(=O)[nH]c(=O)n2C,6.96
8,COCCNC(=O)c1c[nH]n2c(=O)cc(C3CCN(C(=O)OC(C)(C)C)CC3)nc12,9.37
9,COc1ccc(COc2ccsc2C(=O)Nc2ccc(Cl)c(Cl)c2)cc1,13.6
10,O=C(CCS(=O)(=O)c1ccc(Br)cc1)Nc1ccccn1,15.2
11,COc1ccc(CN2CCOCCOCCN(Cc3ccc(OC)cc3)CCOCCOCC2)cc1,-84.1
12,CCN(CC)c1ccc(CNc2nc3ccccc3n2CCN2CCCCC2)cc1,-18
13,N=c1c(C(=O)NCc2ccc(F)cc2)cc2c(=O)n3ccccc3nc2n1CCCN1CCOCC1,-91.8
14,C/C=C(\C)C(=O)OC1c2c(ccc3ccc(=O)oc23)OC(C)(C)C1OC(C)=O (centres unmarked),-54.7
15,N#CC(C#N)=Cc1ccc(N2CCCC2)cc1,5.75
16,CN1CCN(c2ccc(S(=O)(=O)N3CCCCC3)cc2NC(=O)Cc2ccc(Cl)cc2)CC1,-50.6
17,COc1ccc(CCNc2nc(-c3cccnc3)cs2)cc1OC,23.6
18,CSc1oc(-c2cccs2)nc1S(=O)(=O)c1ccccc1,4.25
19,O=C(Oc1cccc2cccnc12)c1cccc(N2C(=O)C3C4CCC(C4)C3C2=O)c1 (centres unmarked),3.55
20,C=CCn1c(=N)n(CC(O)COc2ccccc2OC)c2ccccc21.Cl (centres unmarked),-43.5
